In ChEMBL document CHEMBL1157539, “Thousands of chemical starting points for antimalarial lead identification” (Nature, 2010) one finds Inhibition data, which are given here for 36 molecules.

The assay concerns Plasmodium falciparum. The experiment in a line: GSK_TCMDC: Inhibition of Plasmodium falciparum Dd2 in whole red blood cells, using parasite LDH activity as an index of growth. Test compounds present at 2uM. The assay is classed as functional.
As for `Br.CCN(CC)CCn1c(=N)n(CC(=O)c2ccc(-c3ccccc3)cc2)c2ccccc21`, the Inhibition was determined as 38%.
As for `COc1ccc(CN(C)CCCc2ccc(NC(=O)c3cccc4c(O)c5ccccc5nc34)cc2)cc1OC`, the figure is 54%; as for `COc1ccc(N2CCN(CCCCNC(=O)c3ccc(NC(=O)c4cccc(Cl)c4)cc3)CC2)c(OC)c1`, 33%.
As for `Cl.Nc1c(I)cc(C(=O)Nc2ccc3nc4c(c(N)c3c2)CCCC4)cc1I`, the figure is 99%; as for `Br.CC1CCC2(CC1)N=C(N)N=C(N)N2OCc1ccc(Br)c2ccccc12` (stereo unspecified), 40%.
`Cc1[nH]c(C)c(-c2ccc(CCc3ccc(F)cc3F)cc2)c(=O)c1Br` registered an Inhibition of 98%.
`CC(C(=O)OCCOCn1cnc2c(=O)[nH]c(N)nc21)N(C)C(=O)OC(C)(C)C` (stereo unspecified) had an Inhibition of 0%.
To `O=C(/C=C/c1ccc(-c2ccccc2)cc1)NCCCCCN1CCC(c2c[nH]c3ccccc23)CC1` belongs 23%.
In turn, `O=[N+]([O-])c1ccc(N2CCCN(C(=S)Nc3ccc(F)cc3Br)CC2)nc1` returned an Inhibition of 99%.
As for `COc1ccc(CC(=O)NC(CCN2CCC3(CC2)CN(S(C)(=O)=O)c2ccccc23)c2ccc(Cl)c(Cl)c2)cc1OC` (stereo unspecified), the figure is 77%; as for `Cc1cccc2nc(-c3cccc(-c4cccc(NC(=O)CN5CCN(C)CC5)c4)c3)[nH]c12`, 99%; as for `COC(=O)c1cccc(CNCc2cccc(-c3ccc(-c4nc5ccccc5[nH]4)s3)c2)c1.O=C(O)C(F)(F)F`, 59%.
To `CC(C)c1ccc(NC(=O)Nc2ccc(CCNCCCc3ccccc3)cc2)cc1` belongs 56%; to `COc1ccc2[nH]c(C)cc(=NN=Cc3ccc(F)cc3)c2c1`, 99%; to `CN1CCC(N(Cc2ccc(-c3ccc(C(F)(F)F)cc3)cc2)C(=O)Cn2cc(Cc3cnn(C)c3)c(=O)nc2SCc2cccc(F)c2F)CC1.O=C(O)C(O)C(O)C(=O)O`, 91%.
The molecule `Cc1noc(C)c1-c1cccc(CNCc2cccc(-c3ccc(-c4nc5cccc(C)c5[nH]4)s3)c2)c1.O=C(O)C(F)(F)F` displayed an Inhibition of 75%.
As for `c1ccc2cc3c(NCCN4CCOCC4)ccnc3cc2c1`, the figure is 98%; as for `O=C(NC1CCCCC1)c1csc(C2CCCN(C(=O)c3ccc(O)c(-c4cccc(C(F)(F)F)c4)c3)C2)n1` (stereo unspecified), 85%.
To `COc1cc(N(Cc2ccccc2C)S(=O)(=O)Cc2ccccc2[N+](=O)[O-])c(OC)cc1Cl` belongs 44%; to `Cl.Nc1ccnc2ccc(NC(=O)CCCCCc3ccccc3)cc12`, 30%; to `Cc1ccc(CNC(=O)[C@H](CC(C)C)Nc2cc(C)nc(Nc3ccccc3)n2)cc1.O=C(O)C(F)(F)F`, 19%.
`N#Cc1ccc(CN2CCCN(Cc3cccc(NC(=O)c4ccc(Cl)c(Cl)c4)c3)CC2)cc1.O=C(O)C(F)(F)F` gave an Inhibition of 10%.
Take `CC(C)NCc1ccc(-c2cccc(-c3nc4cc(C(F)(F)F)ccc4[nH]3)c2)cc1.O=C(O)C(F)(F)F`: the Inhibition is 100%.
With `Cc1cccc(NC(=O)N(Cc2cc3cc(C)cc(C)c3[nH]c2=O)C2CC2)c1`, the Inhibition is 94%.
`O=C1NC(=S)N/C1=C/C=C/c1ccc([N+](=O)[O-])o1`: the Inhibition is 30%.
Molecule `Br.CCCOC(=O)c1ccc(OCCCON2C(=N)N=C(N)NC2(C)C)cc1` displayed an Inhibition of 97%.
As for `Cc1[nH]c(C)c(-c2ccc(OCc3cc(F)cc(F)c3)nc2)c(=O)c1Br`, the figure is 97%.
For the molecule `CN1CCCC(CN2CCN(Cc3cccc(-c4ccc(-c5nc6cc(C(F)(F)F)ccc6[nH]5)cc4)c3)CC2)C1.O=C(O)C(F)(F)F` (stereo unspecified), the Inhibition is 96%.
`COc1cc2nc(NCCCO)nc(Nc3ccc(Oc4ccccc4)cc3)c2cc1OC`: the Inhibition worked out at 100%.
In turn, `CN1CCN(CCCN(Cc2csc(-c3ccc(CNCc4ccccc4)cc3)n2)S(=O)(=O)c2ccccc2)CC1.O=C(O)C(F)(F)F` displayed an Inhibition of 78%.
The molecule `CCNc1cc(CCCC(=O)OCC)nc(Nc2ccc(C)cc2)n1.O=C(O)C(F)(F)F` returned an Inhibition of 63%.
With `CO/C(=C\C=C\c1cc2cc(Cl)c(Cl)cc2[nH]1)C(=O)NCCCN1CCN(Cc2ccccc2)CC1`, the Inhibition turned out to be 65%.
As for `Cn1cncc1CNCc1ccc(-c2cccc(-c3nc4ccccc4[nH]3)c2)cc1.O=C(O)C(F)(F)F`, the figure is 92%; as for `CN(C)c1ccc(C=CC(=O)NC(=O)c2ccccc2O)cc1`, 97%.
`CCOC(=O)c1c(CN2CCCC2)n(-c2ccccc2)c2cc(Br)c(O)cc12`: the Inhibition was found to be 53%.
Turning to `Fc1cccc(C=NN=c2cc[nH]c3ccc(C(F)(F)F)cc23)c1`, the Inhibition is recorded as 97%.

Usually Inhibition stands for how much of the control response was suppressed.
